In PubChem BioAssay (Tox21):
Several values for one entry are separate records, joined by “and”; a condition that tells them apart may be missing. Identical values can stand only once. Results filed as inconclusive are left out. Where a structure was tested more than once in an assay, its records may differ in their call. Activity calls are given as the source filed them. Unless noted, calls come from the whole dose curve; as a rule, active = well fitted curve in the direction sought with a large enough effect in the repeat runs; inconclusive = weak or mixed curves; inactive = no such curve, though single readings can be large; an effect the other way counts as inactive or inconclusive.

Tests used:
[1] = qHTS assay to identify small molecule antagonists of the retinoic acid receptor (RAR) signaling pathway (AID 1159552; note: nearly all actives have a fitted effect of over 50% in size; note: potency is the fitted concentration of half-maximal effect)
Procedure, shortened: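 Retinol signaling pathway inhibitors screened in C3RL4 RARE-luciferase reporter cells seeded overnight at 37 C, then compounds added with 1 uM (final) retinol as pathway substrate. After 6 hr at 37 C, luciferase luminescence read after 30 min at room temperature.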

[2] = qHTS assay to identify small molecule agonists of the retinoic acid receptor (RAR) signaling pathway (AID 1159553); note: potency is the fitted concentration of half-maximal effect
Procedure, shortened: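 Reporter readout comes from luciferase under RARE control in C3RL4 cells; compound exposure lasts 6 hr at 37 C in 5% CO2, and luminescence is recorded following a 30 min room-temperature incubation with reagent.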

[3] = qHTS assay to identify small molecule antagonists of the estrogen related receptor (ERR) signaling pathway from Tox21 library - cell viability counter screen (AID 1224834); note: nearly all actives have a fitted effect of over 30% in size; note: potency is the fitted concentration of half-maximal effect
Procedure, shortened: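 After 17.5 h of compound exposure at 37 C, ERR cells are incubated with CellTiter-Fluor for 30 min and fluorescence intensity serves as the viability measure.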

[4] = target: Luciferin 4-monooxygenase (Photinus pyralis) (UniProt P08659); test: qHTS assay to identify small molecule inhibitors of firefly luciferase (AID 1224835); note: nearly all actives have a fitted effect of over 25% in size; note: potency is the fitted concentration of half-maximal effect
Sequence of Luciferin 4-monooxygenase (Photinus pyralis) (P08659 whole entry, looked up): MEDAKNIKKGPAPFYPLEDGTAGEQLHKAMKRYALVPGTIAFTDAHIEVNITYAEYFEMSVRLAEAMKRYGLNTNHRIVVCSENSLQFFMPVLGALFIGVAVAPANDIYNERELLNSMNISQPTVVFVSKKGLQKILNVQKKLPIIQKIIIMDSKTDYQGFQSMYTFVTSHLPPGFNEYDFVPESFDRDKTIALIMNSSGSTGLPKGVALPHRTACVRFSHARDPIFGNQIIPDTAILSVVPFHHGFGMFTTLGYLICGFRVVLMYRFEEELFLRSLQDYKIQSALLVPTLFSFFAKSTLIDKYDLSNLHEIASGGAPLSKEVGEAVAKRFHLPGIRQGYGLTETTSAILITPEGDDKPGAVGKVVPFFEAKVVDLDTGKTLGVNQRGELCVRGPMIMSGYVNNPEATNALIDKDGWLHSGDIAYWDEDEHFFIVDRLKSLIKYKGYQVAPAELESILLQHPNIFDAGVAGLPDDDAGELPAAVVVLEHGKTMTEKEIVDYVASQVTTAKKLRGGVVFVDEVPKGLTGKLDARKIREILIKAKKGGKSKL
Procedure, shortened: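 Biochemical qHTS: compounds run as interplate titrations against purified firefly enzyme, with D-luciferin and ATP each at its KM concentration. Light output recorded by CCD imaging.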

[5] = qHTS assay to identify small molecule agonists of the constitutive androstane receptor (CAR) signaling pathway - cell viability counter screen (AID 1224836); note: series mostly up to about 92 µM; nearly all actives have a fitted effect of over 45% in size
Procedure, shortened: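 HepG2 cells stably carrying hCAR and a CYP2B6-2.2kb reporter; 15-concentration compounds plus PK11195 (final 0.75 uM), 23 hr at 37 C/5% CO2. Viability read by CellTiter-Fluor fluorescence.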

[6] = qHTS assay to identify small molecule antagonists of the constitutive androstane receptor (CAR) signaling pathway - cell viability counter screen (AID 1224837); note: series mostly up to about 92 µM; nearly all actives have a fitted effect of over 45% in size
Procedure, shortened: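 Counter screen run in HepG2-CYP2B6-hCAR cells: 4 hr settle, compound titration (15 concentrations) with 50 nM CITCO, 23 hr at 37 C/5% CO2, CellTiter-Fluor fluorescence.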

[7] = target: Nuclear receptor subfamily 1 group I member 3 (Homo sapiens) (UniProt Q14994); test: qHTS assay to identify small molecule antagonists of the constitutive androstane receptor (CAR) signaling pathway (AID 1224838);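 note: HepG2 cells stably expressing hCAR with CYP2B6 luciferase reporter stimulated by CITCO; nearly all actives have a fitted effect of over 40% in size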
Sequence of Nuclear receptor subfamily 1 group I member 3 (Homo sapiens) (Q14994 whole entry, looked up): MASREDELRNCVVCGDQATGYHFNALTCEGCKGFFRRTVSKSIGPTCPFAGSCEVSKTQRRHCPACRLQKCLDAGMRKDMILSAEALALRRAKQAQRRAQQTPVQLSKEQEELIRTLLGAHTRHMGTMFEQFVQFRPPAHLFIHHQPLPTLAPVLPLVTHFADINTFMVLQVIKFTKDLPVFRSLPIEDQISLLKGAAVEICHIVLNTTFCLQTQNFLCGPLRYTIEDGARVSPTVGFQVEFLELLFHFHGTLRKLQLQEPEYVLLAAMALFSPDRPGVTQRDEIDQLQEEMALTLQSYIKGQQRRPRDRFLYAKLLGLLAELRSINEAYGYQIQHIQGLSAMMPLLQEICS
Procedure, shortened: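 Cell line: HepG2 double-stable for hCAR and CYP2B6-2.2kb reporter. Agonist: CITCO, 50 nM final. Compounds: 15 concentrations, 24 h, 37 C. Detection: ONE-Glo luminescence.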

[8] = target: Nuclear receptor subfamily 1 group I member 3 (Homo sapiens) (UniProt Q14994); test: qHTS assay to identify small molecule agonists of the constitutive androstane receptor (CAR) signaling pathway (AID 1224839); note: nearly all actives have a fitted effect of over 15% in size; note: potency is the fitted concentration of half-maximal effect;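 for activation: HepG2 cells stably carrying human CAR and a CYP2B6 luciferase reporter; series mostly up to about 92 µM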
Procedure, shortened: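 HepG2 cells stably co-transfected with hCAR and a CYP2B6-2.2kb luciferase reporter; compounds at 15 concentrations with 0.75 uM PK11195 present. After 24 hr at 37 C, luciferase read by ONE-Glo luminescence.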

[9] = qHTS assay to identify small molecule antagonists of the estrogen related receptor signaling pathway with the pleiotropic PPARgamma coactivator (PGC) from Tox21 10K library - cell viability counter screen (AID 1224840; active = well fitted cell-killing curve with a large enough effect in the repeat runs, not every such curve was filed as active; note: nearly all actives have a fitted effect of over 40% in size)
Procedure, shortened: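 Following seeding of 2,000 PGC/ERR cells/well and 6 hours' incubation, test compounds were delivered in DMSO. The plates then sat 17.5 hours at 37 C before a fluorogenic live-cell protease reagent (CellTiter-Fluor) was read after 30 min.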

[10] = qHTS assay to identify small molecule antagonists of the estrogen related receptor signaling pathway with the pleiotropic PPARgamma coactivator (PGC) from Tox21 10K library (AID 1224841; call rule not given here; note: actives are mostly falling curves and most rising ones were filed inactive; nearly all actives have a fitted effect of over 50% in size; note: potency is the fitted concentration of half-maximal effect)
Procedure, shortened: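 qHTS antagonist format: PGC/ERR cells, 2k/well, compound in DMSO by pin transfer after 6 h attachment, 18 h treatment at 37 C, One-Glo luminescence read at 30 min.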

[11] = qHTS assay to identify small molecule agonists of the estrogen related receptor signaling pathway with the pleiotropic PPARgamma coactivator (PGC) from Tox21 10K library (AID 1224842); note: nearly all actives have a fitted effect of over 15% in size; note: potency is the fitted concentration of half-maximal effect
Procedure, shortened: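 PGC/ERR reporter cell line, 2,000 cells per well, incubated 6 h at 37 C before 23 nL compound in DMSO was added. After 18 h at 37 C, One-Glo luminescence read following 30 min at room temperature.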

[12] = qHTS assay to identify small molecule agonists of the hypoxia (HIF-1) signaling pathway - cell viability counter screen (AID 1224844; calls by dose curve; note: nearly all actives have a fitted effect of over 50% in size; note: potency is the fitted concentration of half-maximal effect)
Procedure, shortened: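 Cells (HRE-bla ME-180, 2,000 per well) sat 5 hrs at 37C, got compound for 17 hrs, were read for CCF4-AM FRET, and were finally lysed with CellTiter-Glo for a 30 min room-temperature luminescence read.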

[13] = qHTS assay to identify small molecule agonists of H2AX (AID 1224845; active = well fitted activation curve with a large enough effect in the signal ratio in the repeat runs, not every such curve was filed as active; the % refers to the signal ratio; note: potency is the fitted concentration of half-maximal effect)
Procedure, shortened: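 Wild-type CHO-K1 cells, plated overnight, exposed 3hr at 37C to 15 concentrations (0.76% DMSO final). Lysed, then HTRF anti-pH2AX (S139) cryptate and anti-H2AX-d2 antibodies, 24 hr room temperature; 665/620 nm emission read.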

[14] = target: Thyrotropin receptor (Homo sapiens) (UniProt P16473); test: qHTS assay to identify small molecule agonists of the thyroid stimulating hormone receptor (TSHR) signaling pathway (AID 1224843; calls by dose curve; note: nearly all actives have a fitted effect of over 45% in size; note: potency is the fitted concentration of half-maximal effect)
Sequence of Thyrotropin receptor (Homo sapiens) (P16473 whole entry, looked up): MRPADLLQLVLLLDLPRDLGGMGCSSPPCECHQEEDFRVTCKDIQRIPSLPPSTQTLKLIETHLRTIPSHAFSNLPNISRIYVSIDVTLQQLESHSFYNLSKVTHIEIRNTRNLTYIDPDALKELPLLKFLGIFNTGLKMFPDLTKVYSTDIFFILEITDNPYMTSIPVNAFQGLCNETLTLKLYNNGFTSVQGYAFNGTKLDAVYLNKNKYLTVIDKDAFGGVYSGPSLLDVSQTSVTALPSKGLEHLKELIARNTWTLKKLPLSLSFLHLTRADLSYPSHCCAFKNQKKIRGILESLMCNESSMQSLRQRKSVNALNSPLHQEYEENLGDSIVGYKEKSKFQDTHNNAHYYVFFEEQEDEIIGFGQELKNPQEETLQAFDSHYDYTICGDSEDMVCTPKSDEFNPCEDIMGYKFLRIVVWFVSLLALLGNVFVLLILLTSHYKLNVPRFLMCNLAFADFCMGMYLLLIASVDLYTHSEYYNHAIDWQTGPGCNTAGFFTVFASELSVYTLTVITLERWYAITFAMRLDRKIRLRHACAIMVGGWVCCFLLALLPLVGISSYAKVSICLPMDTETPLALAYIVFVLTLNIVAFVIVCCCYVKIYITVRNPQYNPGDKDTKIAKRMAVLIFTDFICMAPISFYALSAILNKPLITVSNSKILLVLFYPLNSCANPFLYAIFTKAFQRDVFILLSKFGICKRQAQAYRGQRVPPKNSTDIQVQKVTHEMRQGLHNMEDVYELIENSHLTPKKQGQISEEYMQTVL
Procedure, shortened: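 Steps: seed 800 TSHR-HEK293 cells per well; add test compound and hold 30 min at ambient temperature; dispense cAMP-d2 then anti-cAMP cryptate; incubate 1 h at ambient; measure fluorescence intensity.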

[15] = qHTS assay to identify small molecule antagonists of the estrogen related receptor (ERR) signaling pathway - cell viability counter screen (AID 1224818); note: series mostly up to about 46 µM
Procedure, shortened: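 After a 6 h pre-incubation, ERR cells were dosed by pin tool with compounds, positive/negative controls or DMSO alone. Following 17.5 h at 37 C and 30 min with CellTiter-Fluor, fluorescence was recorded.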

[16] = qHTS assay to identify small molecule antagonists of the estrogen related receptor signaling pathway with the pleiotropic PPARgamma coactivator (PGC) cell viability counter screen (AID 1224822; note: series mostly up to about 46 µM)
Procedure, shortened: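 PGC/ERR cells were plated at 2,000 per well and allowed 6 h to settle before compound addition. Following 17.5 h at 37 C, CellTiter-Fluor reagent was added and fluorescence was read 30 min later.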

[17] = qHTS assay to identify small molecule agonists of the estrogen related receptor (ERR) signaling pathway (AID 1224820)
Procedure, shortened: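 ERR reporter cells (NTP line) plated 2,000/well, incubated 6 h at 37 C/5% CO2, then pinned with compounds in DMSO and held 18 h at 37 C. One-Glo added; luminescence read after 30 min at room temperature.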

[18] = test system: estrogen-related receptor alpha (ERRalpha) with PGC-1alpha coactivator, human; test: qHTS assay to identify small molecule antagonists of the estrogen related receptor signaling pathway with the pleiotropic PPARgamma coactivator (PGC) (AID 1224821; calls by dose curve;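 note: series mostly up to about 46 µM; lower luminescence signal means antagonism of PGC/ERR signalling; nearly all actives have a fitted effect of over 50% in size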)
Procedure, shortened: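 Cells engineered for PGC/ERR signalling (line from NTP) were plated 6 h at 37 C/5% CO2, then exposed to DMSO-dissolved compound for 18 h at 37 C. Luciferase activity was read by One-Glo luminescence after 30 min at room temperature.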

[19] = qHTS assay to identify small molecule agonists of the estrogen related receptor signaling pathway with the pleiotropic PPARgamma coactivator (PGC) (AID 1224823)
Procedure, shortened: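 PGC/ERR reporter cells were seeded, rested 6 h at 37 C/5% CO2, then exposed to compounds in DMSO by pin transfer for 18 h at 37 C. Luciferase activity was read as luminescence after One-Glo reagent and 30 min at room temperature.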

Measured: Potency

NCCCCCCNCCCCCCN
inactive: [1] | [2] | [3] | [4] | [5] | [6] | [7] | [8] | [9] | [10] | [11] | [12] | [13]

c1ccc(Nc2cccc3ccccc23)cc1
inactive: [1] | [2] | [3] | [5] | [6] | [7] | [9] | [12]
active: [4] 40.5 µM and 35.6 µM | [8] 61.9 µM and 61.1 µM
15.6 µM (active) and inactive: [11]

C=C1C(C)(C)[C@@]2(Cl)C(Cl)[C@]1(Cl)C(Cl)(Cl)C2(Cl)Cl (some centres not stated)
inactive: [2] | [4] | [5] | [6] | [7] | [11]
active: [1] 60 µM | [3] 67.3 µM | [8] 21.3 µM | [10] 53.5 µM | [14] 13.4 µM | [12] 48.1 µM

CSc1c(Cl)c(Cl)c(Cl)c(Cl)c1Cl
inactive: [1] | [2] | [3] | [4] | [5] | [6] | [7] | [9]

CCCCNc1c(C(=O)OCC)c(C)nc2c1cnn2CC
inactive: [1] | [2] | [15] | [16] | [3] | [4] | [5] | [7] | [9] | [14] | [12] | [13]

O=C(Oc1ccccc1)c1cccc(C(=O)Oc2ccccc2)c1
active: [2] 0.456 µM | [8] 1.44 µM
inactive: [1] | [15] | [3] | [5] | [7] | [9] | [12]

COC(=O)[C@]1(C)CCC[C@@]2(C)[C@H]1CC=C1C=C(C(C)C)CC[C@@H]12
inactive: [1] | [2] | [3] | [4] | [5] | [6] | [7] | [8] | [9] | [10] | [11] | [14]

CCCCCCCCCCCC(=O)N(CC)CC
inactive: [1] | [2] | [3] | [4] | [5] | [6] | [7] | [9] | [14] | [13]
active: [8] 54.5 µM

O=C(NO)c1ccccc1
inactive: [1] | [2] | [15] | [17] | [18] | [16] | [19] | [5] | [6] | [9] | [11]
active: [10] 18.4 µM

CC(C)(C)C1=CC(=O)C=C(C(C)(C)C)C1=O
inactive: [1] | [2] | [3] | [4] | [5] | [6] | [7] | [8] | [9] | [14] | [12] | [13]

CC(C)(c1cc(Br)c(O)c(Br)c1)c1cc(Br)c(O)c(Br)c1
inactive: [1] | [2] | [3] | [5] | [6] | [7] | [8] | [9] | [10] | [11] | [14]
active: [13] 113 µM
79.4 µM (active) and inactive: [4]

Nc1ncnc2c1ncn2[C@@H]1O[C@H](COP(=O)(O)O)[C@@H](O)[C@H]1O
inactive: [1] | [2] | [3] | [4] | [5] | [6] | [7] | [9] | [14] | [12]

Cn1cnc2ncnc(N)c21
inactive: [1] | [2] | [3] | [4] | [5] | [6] | [7] | [8] | [9] | [14] | [12]

COC(=O)CC#N
inactive: [1] | [2] | [3] | [4] | [5] | [6] | [7] | [9] | [14] | [12]

CCCCCCCC/C=C\CCCCCCCC(=O)OCCOC(=O)CCCCCCC/C=C\CCCCCCCC
inactive: [1] | [2] | [3] | [4] | [5] | [6] | [7] | [8] | [9] | [14] | [12] | [13]

NC(=O)c1ccccc1N
inactive: [1] | [2] | [3] | [4] | [5] | [6] | [7] | [9] | [10] | [11] | [14] | [12]

O=C1OC(=O)c2cccc3cccc1c23
inactive: [1] | [2] | [3] | [4] | [5] | [6] | [7] | [8] | [9] | [10] | [11] | [12]

CCN(CC)CCSC(=O)C(c1ccccc1)c1ccccc1
inactive: [2] | [3] | [4] | [5] | [6] | [7] | [9] | [14] | [12]
active: [1] 26.6 µM
